Assay outcomes as filed in PubChem.
APE1 inh-1 = blocks human APE1 abasic DNA cleavage; P27695; recombinant APE1, TAMRA/BHQ-2 abasic DNA cleavage fluorescence; Potency, µM (titrated, usually from 65.8 µM), most hits filed as inhibitors; actives 0.35% (n = 350,000); AID 2517; further: nearly all actives have a fitted effect of over 55% in size
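Activity was derived from the fluorescence gain between first and third kinetic reads (60 s intervals, ex 525/em 598 nm) after 50 nM THF-abasic TAMRA/BHQ-2 duplex was added to 0.75 nM APE1 preincubated 15 min with compound.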
TexasRed fluor = alters Texas Red total fluorescence, flagging assay interference; AID 1479; Potency, µM (series often up to 106 µM); actives 0.29% (n = 280,000); TRb/SRC2 Texas Red total fluorescence interference; active means well fitted curve in either direction with a large enough effect; inconclusive means small, poorly fitted or top-dose-only effect
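Flags fluorescent or light-absorbing compounds by total fluorescence, S + 2P, at 555 nm excitation and 632 nm emission. Mixture: 20 nM Texas Red SRC2 peptide, 0.6 uM human TRb LBD, 1 uM T3, 5% DMSO; compound exposure 5 h at ambient temperature.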
BLM helicase inh = blocks DNA unwinding by human BLM helicase. P54132. recombinant BLM DNA unwinding, fluorescence dequenching. Potency, µM (series often up to 56.1 µM), actives largely listed as inhibitors. actives 0.2% (n = 350,000). AID 2528; further: nearly all actives have a fitted effect of over 35% in size
RECQ1 inh-1 = blocks DNA unwinding by human RECQ1. Potency, µM (highest dose often 57.3 µM), most hits filed as inhibitors. RECQ1 DNA unwinding, red fluorescence kinetic read. P46063. AID 2549. actives 0.54% (n = 240,000); further: nearly all actives have a fitted effect of over 30% in size
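50 nM RECQ1T1 preincubated 15 min with compound in Tris pH 8.0 buffer with MgCl2, DTT, Tween-20 and 2.5 ug/ml poly(dI-dC); started with 200 nM TAMRA/BHQ-2 forked duplex and 2 mM ATP. Unwinding read as fluorescence (525/598 nm), two reads 2 h apart.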
TRb-SRC2 inh = TRbeta-SRC2 interaction inhibition | P10828 | TRbeta-SRC2 peptide binding, fluorescence polarization; receptor liganded with 1 µM T3 | Potency, µM (top dose mostly 106 µM), most hits filed as inhibitors | actives 0.065% (n = 280,000) | AID 1469; further: nearly all actives have a fitted effect of over 50% in size
Target sequence (P10828 whole entry, looked up): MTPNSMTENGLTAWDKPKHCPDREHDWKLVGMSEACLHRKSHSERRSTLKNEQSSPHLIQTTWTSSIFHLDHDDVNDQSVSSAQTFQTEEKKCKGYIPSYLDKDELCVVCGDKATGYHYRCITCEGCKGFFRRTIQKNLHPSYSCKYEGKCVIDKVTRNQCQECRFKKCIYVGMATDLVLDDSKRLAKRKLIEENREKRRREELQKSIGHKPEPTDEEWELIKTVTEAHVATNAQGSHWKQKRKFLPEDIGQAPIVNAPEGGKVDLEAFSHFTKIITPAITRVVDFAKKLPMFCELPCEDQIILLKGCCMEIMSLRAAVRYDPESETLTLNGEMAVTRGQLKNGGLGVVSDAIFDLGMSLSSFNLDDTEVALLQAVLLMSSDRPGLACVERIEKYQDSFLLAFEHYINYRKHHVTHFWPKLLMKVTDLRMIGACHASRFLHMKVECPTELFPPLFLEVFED
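Decrease in fluorescence polarization of 20 nM Texas Red SRC2 coactivator peptide flagged inhibition of its binding to 0.6 uM TRb LBD; 1 uM T3 included, incubation 5 hr, ex 555/em 632 nm.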
WRN inhibitor = blocks human WRN helicase. Q14191. WRN helicase unwinding, fluorescent forked duplex, kinetic. Potency, µM (titrated, usually from 114 µM), hits mostly inhibitors. actives 0.46% (n = 360,000). AID 651768; further: nearly all actives have a fitted effect of over 55% in size
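Enzyme (20 nM final) and test compound sit together 15 min at room temperature before substrate addition. Substrate is a single-forked duplex oligonucleotide (100 nM) labelled with fluorophore and quencher, with 2 mM ATP; helicase unwinding raises red fluorescence, read kinetically.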
APE1 dye cs = DNA dye displacement counter-screen activity | Potency, µM (series often up to 28.5 µM), actives largely listed as inhibitors | actives 7% (n = 480) | DNA fluorescent dye displacement counterscreen, fluorescence | shares compounds with APE1 inh-1;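 further: loss of thiazole orange fluorescence as the dye is displaced from duplex DNA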
Endo IV inh = counter-screen for APE1 inhibitors: inhibitors of E. coli endonuclease IV; Potency, µM (highest dose often 27.1 µM), most hits filed as inhibitors; shares compounds with APE1 inh-1; actives 4% (n = 560); E. coli Endo IV, fluorogenic AP-site DNA cleavage
APE1 inh-2 = confirmation of inhibitors of human APE1 endonuclease. shares compounds with APE1 inh-1. purified APE1, fluorogenic abasic-site DNA cleavage. Potency, µM (titrated, usually from 57.1 µM), actives largely listed as inhibitors. actives 44% (n = 750); further: nearly all actives have a fitted effect of over 30% in size
APE1 FP = displaces DNA from human APE1 in FP assay. shares compounds with APE1 inh-1. APE1 binding to TAMRA-labelled double-stranded DNA, fluorescence polarization displacement. Potency, µM (titrated, usually from 28.5 µM), most hits filed as inhibitors. actives 7% (n = 480). AID 2573
RECQ1 conf = confirmation of human RECQ1 helicase inhibitors; Potency, µM (top dose mostly 229 µM), actives largely listed as inhibitors; shares compounds with RECQ1 inh-1; actives 28% (n = 610); AID 2708; RECQ1 helicase DNA unwinding, fluorescence; further: nearly all actives have a fitted effect of over 45% in size
ADP FP counter = displaces ADP in a fluorescence polarization counter-screen for RECQ1 hits; shares compounds with RECQ1 inh-1; ADP fluorescence polarization displacement counterscreen; Potency, µM (titrated, usually from 228 µM), most hits filed as inhibitors; actives 27% (n = 530); AID 2711; further: nearly all actives have a fitted effect of over 45% in size
RECQ1 inh-2 = RECQ1 helicase inhibition confirmed, round 2 | shares compounds with RECQ1 inh-1 | recombinant RECQ1 DNA unwinding, red fluorescence | Potency, µM (highest dose often 119 µM), actives largely listed as inhibitors | actives 15% (n = 1,100) | AID 504841; further: nearly all actives have a fitted effect of over 50% in size
Large screens that a line does not name were inactive (follow-up assays come after a bar, where shown). Only some compounds are listed: those with a hit (about 0.91% of all), similar ones and a draw of the others. Unless noted, the call rests on the fitted dose curve; in most records, active means well fitted curve in the direction sought with a large enough effect; inconclusive means small, poorly fitted or top-dose-only effect, or another doubt; inactive means no such curve, though single readings can be large; an effect the other way counts as inactive or inconclusive.

COc1ccc(NC(=O)N(C)C[C@H]2Oc3ccc(NC(=O)Nc4c(C)noc4C)cc3C(=O)N([C@H](C)CO)C[C@@H]2C)cc1	none (no result: TexasRed fluor, BLM helicase inh, RECQ1 inh-1, TRb-SRC2 inh)
O=c1cc(-c2ccc(O)cc2)oc2cc(O[C@H]3OC(CO)C(O)C(O)C3O)cc(O)c12 (stereo partly specified)	none (no result: WRN inhibitor)
CS(=O)(=O)c1ccc(-c2csc(N3CCC(C(N)=O)CC3)n2)cc1	none (no result: TexasRed fluor, BLM helicase inh, RECQ1 inh-1, TRb-SRC2 inh, WRN inhibitor)
CC[C@@]1([C@@H]2O[C@@H]([C@H]3O[C@@](O)(CO)[C@H](C)C[C@@H]3C)C[C@@H]2C)CC[C@H]([C@]2(C)CC[C@]3(C[C@H](O)[C@@H](C)[C@@H]([C@@H](C)[C@@H](OC)[C@H](C)C(=O)O)O3)O2)O1 (stereo in doubt)	none (no result: TexasRed fluor, BLM helicase inh, RECQ1 inh-1, TRb-SRC2 inh, WRN inhibitor)
Cc1ccc(NC(=O)CN2C(=O)N/C(=C/c3cccn3-c3ccc(C(=O)O)cc3)C2=O)cc1	APE1 inh-1 1.1µM, BLM helicase inh inconclusive, RECQ1 inh-1 7.9µM, WRN inhibitor 7.9µM | APE1 inh-2 1.3µM | RECQ1 conf 20µM
CC1(C)SC2C(N3C(=O)C(c4ccccc4)NC3(C)C)C(=O)N2C1C(=O)O (stereo unspecified)	RECQ1 inh-1 14µM (no result: APE1 inh-1, WRN inhibitor) | APE1 dye cs inactive | Endo IV inh inactive | APE1 inh-2 inconclusive | APE1 FP inconclusive | RECQ1 conf 89µM | ADP FP counter 32µM
O=c1cc(-c2ccc(O)cc2)oc2cc(O)c(C3OC(CO)C(O)C(O)C3O)c(O)c12 (stereo unspecified)	APE1 inh-1 7.1µM, RECQ1 inh-1 inconclusive, WRN inhibitor inconclusive | APE1 dye cs inactive | Endo IV inh inactive | APE1 inh-2 13µM | APE1 FP inactive | RECQ1 inh-2 50µM
COC(=O)[C@H](Cc1ccccc1)NC(=O)/C=C/[C@H]1O[C@@H](n2cc(C)c(=O)[nH]c2=O)C[C@@H]1O	none (no result: APE1 inh-1, TexasRed fluor, BLM helicase inh, RECQ1 inh-1, TRb-SRC2 inh)
Nc1ccc(Nc2ccccc2)c(S(=O)(=O)O)c1	APE1 inh-1 14µM, RECQ1 inh-1 inconclusive, WRN inhibitor inconclusive | APE1 dye cs inconclusive | Endo IV inh inactive | APE1 inh-2 inconclusive | APE1 FP inconclusive | RECQ1 inh-2 inconclusive
C[C@@]1(C(=O)O)NCCc2cc(O)c(O)cc21	APE1 inh-1 1.8µM, TexasRed fluor inconclusive, BLM helicase inh 8.9µM, RECQ1 inh-1 2.5µM (no result: WRN inhibitor) | APE1 dye cs inactive | Endo IV inh inactive | APE1 inh-2 inactive | APE1 FP inactive | RECQ1 conf inactive | ADP FP counter inconclusive
COc1ccc(OC)c(NC(=O)CCN2CCN(CCO)CC2)c1	none (no result: TexasRed fluor, RECQ1 inh-1, TRb-SRC2 inh)
O=C(CCS(=O)(=O)c1ccc(Br)cc1)NCc1cccs1	APE1 inh-1 inconclusive, RECQ1 inh-1 inconclusive, WRN inhibitor inconclusive | RECQ1 inh-2 inconclusive
